In PubChem BioAssay (NCI):
Compounds without any hit were thinned out: in the full panel of roughly 83,000, 20% have a hit.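 Negative percent growth values reflect cell death: -40 means 40% of the cells present at the start died, and -100 means all died.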 Activity calls are given as the source filed them. Rule for the calls: active = growth percent below 10; inactive = the rest.

Each compound was assayed on HCC-2998 colon (assay: NCI-60 one-dose screen, 48 h (100 = growth as untreated, 0 = no growth, -100 = all killed)). Settings: 10 µM unless noted.

Compound | growth
O=C(Nc1ccccc1Cl)OCCN1CCOCC1 | 99.6% (inactive)
O=C(/C=C/C12c3ccccc3C(c3ccccc31)C1C(=O)N(c3ccc(Cl)cc3)C(=O)C12)c1ccccn1 (stereo not drawn) | -87.4% (active)
CN1CCN(c2ccc(Nc3ncc(Cl)c(NC[C@@H]4CCCO4)n3)cc2)CC1 | 60.7% (inactive)
Cc1ccc(S(=O)(=O)N(CC[C@@H]2C[C@H]2c2cc3ccccc3o2)C(=O)NC2CCCCC2)cc1 | 101% (inactive)
CCCCCOC(=O)c1ccc(NC(=O)CNCC(C)C)cc1 | 97.9% (inactive)
Cl.Fc1c[c-]c(-c2ccccn2)c(F)c1.[Pt].c1ccc([PH+](C[PH+](c2ccccc2)c2ccccc2)c2ccccc2)cc1 | -87.4% (active)
COc1cc(C2C=C(c3cccc(NC(C)=O)c3)Nc3ncnn32)cc(OC)c1OC (stereo not drawn) | 24% (inactive)
O=C(NCCN1CCC(O)CC1)c1cc2c(o1)C(=O)c1ccccc1C2=O | -92.9% (active)
CN(C)CCN1C(=O)c2cccc3c(-c4ccc(-c5nc6c7ccccc7c7ccccc7c6[nH]5)cc4)ccc(c23)C1=O | 104% (inactive)
CC(/C=N/NC(=O)c1cc(-c2ccco2)[nH]n1)=C\c1ccccc1 | 106% (inactive)
CC(C)N(CCOC(=O)Nc1ccccc1Cl)C(C)C | 102% (inactive)
O=C(NCOC(O)C(Cl)(Cl)Cl)NCOC(O)C(Cl)(Cl)Cl (stereo not drawn) | 118% (inactive)
CCn1c(Sc2nnc(Nc3ccccc3)s2)nc2c1c(=O)n(C)c(=O)n2C | 92.7% (inactive)
COc1ccc(-c2nc3sccn3c2/C=C/C(=O)c2c[nH]c3ccccc23)cc1 | 67.4% (inactive)
CCCCCCNc1cc(C)nc2ccc(OC)cc12 | 48.4% (inactive)
CNC(=O)c1cc(Oc2ccc3nc(NC(=O)Nc4cc(C(F)(F)F)cc(C(F)(F)F)c4)sc3c2)ccn1 | 5.71% (active)
N#C/C=C(\c1ccc([N+](=O)[O-])cc1)n1nnc2cc(Cl)c(Cl)cc21 | 19.9% (inactive)
CCCCCCCSc1ccc(C(=O)O)cc1 | 114% (inactive)
N[C@@H]1CCC[C@H]1NCCCCN1C(=O)c2cccc3cccc(c23)C1=O | 60.1% (inactive)
CCOC(=O)C1C(=O)C=C(c2cnccn2)CC1c1ccc(OC)c(OC)c1 (stereo not drawn) | 99% (inactive)

Compound | growth
CCN(CC)CCOC(=O)N1c2ccccc2Sc2ccccc21 | 102% (inactive)
CCCN1CCN(c2ccc3nc(-c4ccc5nc(-c6ccc(OCC)c(OCC)c6)[nH]c5c4)[nH]c3c2)CC1 | -79.5% (active)
COc1ccccc1NC(=O)Nc1ccc(-c2nc3ccccc3o2)cc1 | 106% (inactive)
COc1ccc(/C=C2\COc3ccc(O)c(O)c3C2=O)c(OC)c1 | 104% (inactive)
NC(=O)c1c(NC(=O)c2ccc(C(F)(F)F)cc2Cl)sc2c1CCC(=O)C2 | -6.6% (active)
COc1ccc(/C(C)=C(\c2ccc(Cl)cc2)c2ccc(OCCN(C)C)cc2)cc1F | 25.4% (inactive)
O=S(=O)(Cc1ccccc1)c1nc2ccccc2s1 | 103% (inactive)
O=C1NC(=S)S/C1=C\N1N=C(c2ccc(Cl)cc2)CC1c1ccc(F)cc1 (stereo not drawn) | 100% (inactive)
CC(=O)NCC(=O)Nc1ccc(-c2nnc3ccccn23)nc1.CC(=O)NCC(=O)Nc1ccc(-c2nnc3ccccn23)nc1.[Pt+2] | 106% (inactive)
COc1ccc(-n2sc(=O)n(Cc3ccc(COC(=O)C(C)c4ccc(CC(C)C)cc4)cc3)c2=O)cc1 (stereo not drawn) | 83.9% (inactive)
C=C(C)C1CCC(=C)C2CCC3(C)OC12/C=C(/COC(C)=O)CCC3O (stereo not drawn) | 106% (inactive)
CCN(CCO)CC(=O)c1cc(Cl)cc(Cl)c1Cl | 98.2% (inactive)
CNC=O | 174% (inactive)
O=[N+]([O-])c1ccc(-c2cc3c(Nc4ccc(OCc5cccc(Cl)c5)c(Cl)c4)ncnc3s2)cc1 | 102% (inactive)
Cc1nn(Cc2ccccc2)cc1C(=O)Nc1sc2c(c1C(N)=O)CCC(=O)C2 | 80.6% (inactive)
CCOC(=O)c1c2c(c(C)n1C)-c1nn(Cc3ccc(OC)cc3)cc1CC2 | 109% (inactive)
Cc1nc(Nc2ccc(NC(=S)Nc3ccccc3)cc2)c2ccccc2n1 | 104% (inactive)
CCC(C)NCc1ccccc1 (stereo not drawn) | 102% (inactive)
O=C(Nc1ccc(N2CCCCC2)c(Cl)c1)c1ccc(Br)o1 | 111% (inactive)

Each compound was assayed on KM12 colon in the same assay as above. Settings: 10 µM unless noted.

Compound | growth
O=C(Nc1ccccc1Cl)OCCN1CCOCC1 | 102% (inactive)
O=C(/C=C/C12c3ccccc3C(c3ccccc31)C1C(=O)N(c3ccc(Cl)cc3)C(=O)C12)c1ccccn1 (stereo not drawn) | -60.8% (active)
CN1CCN(c2ccc(Nc3ncc(Cl)c(NC[C@@H]4CCCO4)n3)cc2)CC1 | 9.71% (active)
Cc1ccc(S(=O)(=O)N(CC[C@@H]2C[C@H]2c2cc3ccccc3o2)C(=O)NC2CCCCC2)cc1 | 105% (inactive)
CCCCCOC(=O)c1ccc(NC(=O)CNCC(C)C)cc1 | 104% (inactive)
Cl.Fc1c[c-]c(-c2ccccn2)c(F)c1.[Pt].c1ccc([PH+](C[PH+](c2ccccc2)c2ccccc2)c2ccccc2)cc1 | -82% (active)
COc1cc(C2C=C(c3cccc(NC(C)=O)c3)Nc3ncnn32)cc(OC)c1OC (stereo not drawn) | 15.2% (inactive)
O=C(NCCN1CCC(O)CC1)c1cc2c(o1)C(=O)c1ccccc1C2=O | -89.3% (active)
CN(C)CCN1C(=O)c2cccc3c(-c4ccc(-c5nc6c7ccccc7c7ccccc7c6[nH]5)cc4)ccc(c23)C1=O | 75.8% (inactive)
CC(/C=N/NC(=O)c1cc(-c2ccco2)[nH]n1)=C\c1ccccc1 | 93.9% (inactive)
CC(C)N(CCOC(=O)Nc1ccccc1Cl)C(C)C | 104% (inactive)
O=C(NCOC(O)C(Cl)(Cl)Cl)NCOC(O)C(Cl)(Cl)Cl (stereo not drawn) | 109% (inactive)
CCn1c(Sc2nnc(Nc3ccccc3)s2)nc2c1c(=O)n(C)c(=O)n2C | 110% (inactive)
COc1ccc(-c2nc3sccn3c2/C=C/C(=O)c2c[nH]c3ccccc23)cc1 | 76.8% (inactive)
CCCCCCNc1cc(C)nc2ccc(OC)cc12 | 66.3% (inactive)
CNC(=O)c1cc(Oc2ccc3nc(NC(=O)Nc4cc(C(F)(F)F)cc(C(F)(F)F)c4)sc3c2)ccn1 | -14.7% (active)
N#C/C=C(\c1ccc([N+](=O)[O-])cc1)n1nnc2cc(Cl)c(Cl)cc21 | -81.1% (active)
CCCCCCCSc1ccc(C(=O)O)cc1 | 116% (inactive)
N[C@@H]1CCC[C@H]1NCCCCN1C(=O)c2cccc3cccc(c23)C1=O | 63.5% (inactive)
CCOC(=O)C1C(=O)C=C(c2cnccn2)CC1c1ccc(OC)c(OC)c1 (stereo not drawn) | 102% (inactive)

Compound | growth
CCN(CC)CCOC(=O)N1c2ccccc2Sc2ccccc21 | 99.3% (inactive)
CCCN1CCN(c2ccc3nc(-c4ccc5nc(-c6ccc(OCC)c(OCC)c6)[nH]c5c4)[nH]c3c2)CC1 | -54.8% (active)
COc1ccccc1NC(=O)Nc1ccc(-c2nc3ccccc3o2)cc1 | 105% (inactive)
COc1ccc(/C=C2\COc3ccc(O)c(O)c3C2=O)c(OC)c1 | 45% (inactive)
NC(=O)c1c(NC(=O)c2ccc(C(F)(F)F)cc2Cl)sc2c1CCC(=O)C2 | -56.7% (active)
COc1ccc(/C(C)=C(\c2ccc(Cl)cc2)c2ccc(OCCN(C)C)cc2)cc1F | 34.2% (inactive)
O=S(=O)(Cc1ccccc1)c1nc2ccccc2s1 | 93% (inactive)
O=C1NC(=S)S/C1=C\N1N=C(c2ccc(Cl)cc2)CC1c1ccc(F)cc1 (stereo not drawn) | 87.4% (inactive)
CC(=O)NCC(=O)Nc1ccc(-c2nnc3ccccn23)nc1.CC(=O)NCC(=O)Nc1ccc(-c2nnc3ccccn23)nc1.[Pt+2] | 109% (inactive)
COc1ccc(-n2sc(=O)n(Cc3ccc(COC(=O)C(C)c4ccc(CC(C)C)cc4)cc3)c2=O)cc1 (stereo not drawn) | 85.8% (inactive)
C=C(C)C1CCC(=C)C2CCC3(C)OC12/C=C(/COC(C)=O)CCC3O (stereo not drawn) | 117% (inactive)
CCN(CCO)CC(=O)c1cc(Cl)cc(Cl)c1Cl | 102% (inactive)
CNC=O | 95.5% (inactive)
O=[N+]([O-])c1ccc(-c2cc3c(Nc4ccc(OCc5cccc(Cl)c5)c(Cl)c4)ncnc3s2)cc1 | 74% (inactive)
Cc1nn(Cc2ccccc2)cc1C(=O)Nc1sc2c(c1C(N)=O)CCC(=O)C2 | 13.5% (inactive)
CCOC(=O)c1c2c(c(C)n1C)-c1nn(Cc3ccc(OC)cc3)cc1CC2 | 92.4% (inactive)
Cc1nc(Nc2ccc(NC(=S)Nc3ccccc3)cc2)c2ccccc2n1 | 104% (inactive)
CCC(C)NCc1ccccc1 (stereo not drawn) | 100% (inactive)
O=C(Nc1ccc(N2CCCCC2)c(Cl)c1)c1ccc(Br)o1 | 70.1% (inactive)
